# Source: the supplement of paper PMC4466140
# What was measured:
# Test in all cases: SPOT peptide array binding signal intensity (averaged, normalized) (arbitrary units (background-subtracted, floor 0; scale differs between SH3 domains)); higher = stronger binding of the SH3 domain to the peptide
# [1] = target: CaNbp2
# Procedure, shortened: (§1)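 Detection of bound protein relied on anti-GST antibody, an HRP anti-mouse secondary and luminol, with imaging and quantification in Genespotter. The bound protein was GST-fused SH3 domains from four yeast species, incubated at 10 μg/ml overnight at 4°C in TBS-based blocking buffer on cellulose membranes carrying synthetic 15-mer peptides with cysteines replaced by serines. Binding signal is normalized, background-subtracted spot intensity averaged over replicates, in arbitrary units that differ between domains.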
# [2] = target: CaRvs167
# Procedure, shortened: as §1
# [3] = target: CaRvs167-3
# Procedure, shortened: as §1
# [4] = target: CaSho1
# Procedure, shortened: as §1
# [5] = target: CaSla1-D1-D2
# Procedure, shortened: as §1
# [6] = target: CaSla1-D3
# Procedure, shortened: as §1
# [7] = target: ScAbp1
# Procedure, shortened: as §1
# [8] = target: ScBbc1
# Procedure, shortened: as §1
# [9] = target: ScBem1-D1
# Procedure, shortened: as §1
# [10] = target: ScBzz1-D1
# Procedure, shortened: as §1
# [11] = target: ScBzz1-D2
# Procedure, shortened: as §1
# [12] = target: ScCyk3
# Procedure, shortened: as §1
# [13] = target: ScFus1
# Procedure, shortened: as §1
# [14] = target: ScHof1
# Procedure, shortened: as §1
# [15] = target: ScHse1
# Procedure, shortened: as §1
# [16] = target: ScLsb1
# Procedure, shortened: as §1
# [17] = target: ScLsb2
# Procedure, shortened: as §1
# [18] = target: ScLsb3
# Procedure, shortened: as §1
# [19] = target: ScLsb4
# Procedure, shortened: as §1
# [20] = target: ScMyo3
# Procedure, shortened: as §1
# [21] = target: ScMyo5
# Procedure, shortened: as §1
# [22] = target: ScNbp2
# Procedure, shortened: as §1
# [23] = target: ScPex13
# Procedure, shortened: as §1
# [24] = target: ScRvs167
# Procedure, shortened: as §1
# [25] = target: ScSho1
# Procedure, shortened: as §1
# [26] = target: ScSla1-D1-D2
# Procedure, shortened: as §1
# [27] = target: ScSla1-D3
# Procedure, shortened: as §1
# [28] = target: SpAbp1-D1
# Procedure, shortened: as §1
# [29] = target: SpBbc1
# Procedure, shortened: as §1
# [30] = target: SpBzz1-D1
# Procedure, shortened: as §1
# [31] = target: SpBzz1-D2
# Procedure, shortened: as §1
# [32] = target: SpCyk3
# Procedure, shortened: as §1
# [33] = target: SpHof1
# Procedure, shortened: as §1
# [34] = target: SpHof1-2
# Procedure, shortened: as §1
# [35] = target: SpHof1-3
# Procedure, shortened: as §1
# [36] = target: SpHse1
# Procedure, shortened: as §1
# [37] = target: SpLsb1
# Procedure, shortened: as §1
# [38] = target: SpLsb4
# Procedure, shortened: as §1
# [39] = target: SpMyo1
# Procedure, shortened: as §1
# [40] = target: SpNbp2
# Procedure, shortened: as §1
# [41] = target: SpPex13
# Procedure, shortened: as §1
# [42] = target: SpRvs167
# Procedure, shortened: as §1
# [43] = target: SpSla1-D1-D2
# Procedure, shortened: as §1
# [44] = target: SpSla1-D3
# Procedure, shortened: as §1
binder,measurement,setting,value
EEEEEHPPLPARRKS,SPOT peptide array binding signal intensity,[1],≤ 0
same,SPOT peptide array binding signal intensity,[2],408
same,SPOT peptide array binding signal intensity,[3],6.5
same,SPOT peptide array binding signal intensity,[4],≤ 0
same,SPOT peptide array binding signal intensity,[5],≤ 0
same,SPOT peptide array binding signal intensity,[6],≤ 0
same,SPOT peptide array binding signal intensity,[7],≤ 0
same,SPOT peptide array binding signal intensity,[8],6.25
same,SPOT peptide array binding signal intensity,[9],0.5
same,SPOT peptide array binding signal intensity,[10],16
same,SPOT peptide array binding signal intensity,[11],27.5
same,SPOT peptide array binding signal intensity,[12],≤ 0
same,SPOT peptide array binding signal intensity,[13],4
same,SPOT peptide array binding signal intensity,[14],4.25
same,SPOT peptide array binding signal intensity,[15],≤ 0
same,SPOT peptide array binding signal intensity,[16],444
same,SPOT peptide array binding signal intensity,[17],17
same,SPOT peptide array binding signal intensity,[18],9930
same,SPOT peptide array binding signal intensity,[19],3690
same,SPOT peptide array binding signal intensity,[20],≤ 0
same,SPOT peptide array binding signal intensity,[21],≤ 0
same,SPOT peptide array binding signal intensity,[22],≤ 0
same,SPOT peptide array binding signal intensity,[23],656
same,SPOT peptide array binding signal intensity,[24],1940
same,SPOT peptide array binding signal intensity,[25],≤ 0
same,SPOT peptide array binding signal intensity,[26],102
same,SPOT peptide array binding signal intensity,[27],≤ 0
same,SPOT peptide array binding signal intensity,[28],≤ 0
same,SPOT peptide array binding signal intensity,[29],1.5
same,SPOT peptide array binding signal intensity,[30],17
same,SPOT peptide array binding signal intensity,[31],2
same,SPOT peptide array binding signal intensity,[32],≤ 0
same,SPOT peptide array binding signal intensity,[33],0.5
same,SPOT peptide array binding signal intensity,[34],1
same,SPOT peptide array binding signal intensity,[35],1
same,SPOT peptide array binding signal intensity,[36],1
same,SPOT peptide array binding signal intensity,[37],10
same,SPOT peptide array binding signal intensity,[38],7640
same,SPOT peptide array binding signal intensity,[39],≤ 0
same,SPOT peptide array binding signal intensity,[40],3.5
same,SPOT peptide array binding signal intensity,[41],≤ 0
same,SPOT peptide array binding signal intensity,[42],1510
same,SPOT peptide array binding signal intensity,[43],≤ 0
same,SPOT peptide array binding signal intensity,[44],5
